Results: the supplement of paper PMC13380429

Legend:
[1] = tested on: Vero E6 infected with SARS-CoV-2; assay: morphology score (similarity to uninfected cells); higher = more like uninfected cells; settings: 24 h
[2] = tested on: Vero E6 infected with SARS-CoV-2; assay: SARS-CoV-2 infection rate relative to infected DMSO; higher = more infection, active = 60 or less; settings: 24 h

| Compound | morphology score [1] | SARS-CoV-2 infection rate [2] |
| --- | --- | --- |
| COc1cc(N)cn[n+]1-c1ccccc1 [amezinium] (10 µM) | 0.0864 | 100% (inactive) |
| Cc1ccc(C(=O)c2cc(O)c(O)c([N+](=O)[O-])c2)cc1 [tolcapone] (10 µM) | 0.192 | 110% (inactive) |
| O=c1[nH]c(=O)n([C@H]2CCCO2)cc1F (racemic) [ftorafur] (10 µM) | -0.016 | 116% (inactive) |
| CO[C@@H]1[C@@H](OC(N)=O)[C@@H](O)[C@H](Oc2ccc3c(O)c(NC(=O)c4ccc(O)c(CC=C(C)C)c4)c(=O)oc3c2C)OC1(C)C [novobiocin] (10 µM) | 0.165 | 95% (inactive) |
| O=C(N/N=C/c1ccc([N+](=O)[O-])o1)c1cc([N+](=O)[O-])cc([N+](=O)[O-])c1O [nifursol] (10 µM) | 0.0974 | 111% (inactive) |
| C[C@H](Nc1cc2c(-c3ccc4c(c3)OCO4)noc2cn1)c1ccccc1 (10 µM) | 0.191 | 84.5% (inactive) |
| OC[C@H]1O[C@@H](Oc2cc3c(O)cc(O)cc3[o+]c2-c2ccc(O)c(O)c2)[C@H](O)[C@@H](O)[C@@H]1O [kuromanin] (10 µM) | -0.129 | 110% (inactive) |
| CC(=O)OC[C@H](N)C(=O)O [O-acetyl-L-serine] (10 µM) | 0.0719 | 88% (inactive) |
| O=c1c(O)c(-c2cc(O)c(O)c(O)c2)oc2cc(O)cc(O)c12 [myricetin] (10 µM) | 0.195 | 110% (inactive) |
| CC(C)SC(=N)N [S-isopropylisothiourea] (10 µM) | 0.0211 | 105% (inactive) |
| CCN(CC)C(=O)N[C@H]1C[C@@H]2c3cccc4[nH]cc(c34)C[C@H]2N(C)C1 [terguride] (10 µM) | -0.00522 | 110% (inactive) |
| COc1ccc2c(c1)C=C1Cn3c-2c(C2CCCCC2)c2ccc(cc23)C(=O)NS(=O)(=O)N(C)CCOCCN(C)C1=O (10 µM) | 0.153 | 97.5% (inactive) |
| COC(=O)[C@H](c1ccccc1Cl)N1CCc2sccc2C1 [clopidogrel] (10 µM) | 0.229 | 99% (inactive) |
| COc1cc2c(cc1OC(C)C)[C@H](c1ccc(Cl)cc1)N(c1ccc(N(C)C[C@H]3CC[C@H](N4CCN(C)C(=O)C4)CC3)cc1)C(=O)C2 (0.833333 µM) | 0.244 | 93.5% (inactive) |
| Nc1ccn([C@H]2CC[C@@H](CO)O2)c(=O)n1 [zalcitabine] (10 µM) | 0.0931 | 104% (inactive) |
| CCCCN1CCCC1CNC(=O)c1cc(C#N)c2ccccc2c1OC (centres undefined) [nafadotride] (10 µM) | 0.327 | 89% (inactive) |
| C[C@]12CCC(=O)C[C@@H]1CC[C@@H]1[C@@H]2CC[C@]2(C)C=CC[C@@H]12 [androstenone] (10 µM) | -0.064 | 112% (inactive) |
| COc1cc(OC)nc(O[C@H](C(=O)O)C(OC)(c2ccccc2)c2ccccc2)n1 [darusentan] (10 µM) | -0.0345 | 116% (inactive) |
| CC(/C=C1\SC(=S)N(CC(=O)O)C1=O)=C\c1ccccc1 [epalrestat] (10 µM) | 0.192 | 106% (inactive) |
| OCCOc1ccc(/C(=C(/CCCl)c2ccccc2)c2ccccc2)cc1 [ospemifene] (10 µM) | 0.19 | 97.5% (inactive) |
| c1ccc(-c2nc(CN3CCN(c4ncccn4)CC3)c[nH]2)cc1 (10 µM) | -0.0694 | 107% (inactive) |
| C=CC(=O)Nc1cc2c(Nc3ccc(F)c(Cl)c3)ncnc2cc1OCCCN1CCOCC1 [canertinib] (10 µM) | -0.116 | 107% (inactive) |
| O=C(O)c1cc(O)c2c(Cl)cc(Cl)cc2n1 [5,7-dichlorokynurenic-acid] (10 µM) | -0.0314 | 104% (inactive) |
| Cc1ccc(-n2nc(C(C)(C)C)cc2NC(=O)Nc2ccc(OCCN3CCOCC3)c3ccccc23)cc1 [doramapimod] (10 µM) | 0.482 | 86% (inactive) |
| COC(=O)Nc1nc2cc([S+]([O-])c3ccccc3)ccc2[nH]1 (centres undefined) [oxfendazole] (10 µM) | 0.15 | 101% (inactive) |
| CC(C)(C)c1ccc(C(=O)CCCN2CCC(OC(c3ccccc3)c3ccccc3)CC2)cc1 [ebastine] (10 µM) | 0.606 | 50% (active) |
| N#CCNC(=O)c1ccc(-c2ccnc(Nc3ccc(N4CCOCC4)cc3)n2)cc1 (0.833333 µM) | 0.412 | 103% (inactive) |
